Out of some 16,000 compounds screened, about 4,000 (25%) were called active. Inconclusive results (about 26%) are left out. The list is a sample of the results. Unmarked numbers belong to inactive results. Calls come from the whole dose curve; as a rule, active = well fitted curve in the direction sought with a large enough effect; inconclusive = small, poorly fitted or top-dose-only effect, or effect the other way; inactive = no such curve, though single readings can be large or run the other way.
target: Cytochrome P450 2C9 (Homo sapiens) (UniProt P11712); test: Cytochrome panel assay with activity outcomes; details: recombinant CYP, pro-luciferin dealkylation, luminescence, p450-cyp2c9; series mostly up to 57.1 µM
Sequence (P11712 whole entry, looked up): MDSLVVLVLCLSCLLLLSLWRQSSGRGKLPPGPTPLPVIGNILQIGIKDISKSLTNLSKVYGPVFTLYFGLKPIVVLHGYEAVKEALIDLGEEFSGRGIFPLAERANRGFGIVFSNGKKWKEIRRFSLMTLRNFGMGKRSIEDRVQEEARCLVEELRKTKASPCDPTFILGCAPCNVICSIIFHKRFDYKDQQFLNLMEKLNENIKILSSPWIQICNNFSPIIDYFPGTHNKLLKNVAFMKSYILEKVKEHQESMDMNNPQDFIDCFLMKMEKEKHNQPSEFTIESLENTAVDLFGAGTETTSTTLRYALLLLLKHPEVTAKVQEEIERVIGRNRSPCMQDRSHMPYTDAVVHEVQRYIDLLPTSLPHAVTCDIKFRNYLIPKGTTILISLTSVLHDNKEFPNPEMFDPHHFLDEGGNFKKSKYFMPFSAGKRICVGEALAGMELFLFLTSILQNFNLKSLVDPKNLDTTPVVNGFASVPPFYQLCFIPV
% is set by controls: 0 for no effect and ±100 for the full control effect.

Compound	AC50	activity, negative = inhibition
CC(C)(C)c1ccc(OC(=O)Nc2ccc(O)c(C(=O)O)c2)cc1		-20.8% [at 11.4 µM]
O=C(O)CCC(=O)Nc1ccc(C(=O)N2CCCCC2)cc1	inactive	
CCC(CC)C(=O)Nc1ccc(C)c(O)c1	3.16 µM (active)	
N[C@@H]1CONC1=O	inactive	
CC(=O)c1sc(N)c(C(=O)OC(C)C)c1C	10 µM (active)	
O=S(=O)(c1ccccc1)N1CCC2(CCN(Cc3ccccc3)CC2)CC1	inactive	
COCC(=O)N1CCC2(CCCN(c3ncccn3)C2)CC1	inactive	
Cc1c(OC(=O)c2ccc([N+](=O)[O-])cc2)c2c(c[n+]1C)COC(C)(C)OC2	inactive	
CO[C@@H]1COC(=O)[C@H]2CCCN2C(=O)[C@@H](C)COC(=O)[C@H](COCc2ccccc2)NC(=O)C/C=C\[C@H]1C		10.5% [at 11.4 µM]
CCc1cc(Cl)c(OC)c(C(=O)NC[C@@H]2CCCN2CC)c1O		0.663% [at 25.6 µM]
CCN(CC)S(=O)(=O)c1cc(C(=O)Nc2ccccc2C(=O)O)ccc1OC	2.24 µM (active)	
O=C(N/N=C1/C[C@@H](O)[C@@H](O)[C@@H]2[C@H]3C(=O)N(c4ccc(F)cc4F)C(=O)[C@@H]3CC[C@@H]12)OCc1ccccc1		-1.14% [at 11.4 µM]
BrC(c1cccc2ccccc12)c1cccc2ccccc12	3.16 µM (active)	
C/C(=N/O)c1ccc2cc(Br)c3ccccc3c2c1		-8.36% [at 11.4 µM]
CC1CCCC(C)N1C(=O)C1CC(c2ccc(F)cc2)=NO1 (centres undefined)	10 µM (active)	
CCC(=O)O[C@@]1(C(=O)SCF)[C@@H](C)C[C@H]2[C@@H]3C[C@@H](F)C4=CC(=O)C=C[C@@]4(C)[C@]3(F)[C@@H](O)C[C@]21C	inactive	
CC(C)(C)NC(=S)Nc1ccc(Nc2ccccc2)cc1	7.08 µM (active)	
COc1ccc(/C=C/C(=O)Nc2ccccc2C(=O)N2CCCC2)cc1	15.8 µM (active)	
CCC(C)C1NC(=S)N(C2CCCCC2)C1=O (centres undefined)	3.55 µM (active)	
COC(=O)c1c(C)[nH]c(C)c1C(=O)c1ccccc1Cc1ccccc1	inactive	
C/C(=N\Nc1ccc([N+](=O)[O-])cc1)c1cccc(N)c1	5.62 µM (active)	
O=[N+]([O-])/C=C\c1cc2ccccc2[nH]1		11.3% [at 11.4 µM]
Cc1cccc(C)c1NC(=O)Nc1ccc(S(N)(=O)=O)cc1		-4.33% [at 11.4 µM]
CCN1CCN(C(=O)CCc2nc3ccccc3c(=O)[nH]2)CC1	inactive	

Reference: PubChem BioAssay AID1851 (National Center for Advancing Translational Sciences (NCATS), 2009)
